Screening results deposited in PubChem BioAssay by National Center for Advancing Translational Sciences (NCATS).
HP1b chromo inh – inhibitors of HP1-beta chromodomain binding to methylated histone tails. AlphaScreen HP1-beta / biotin-H3K9me3 peptide binding. Potency, µM (doses to about 114 µM), without a hit: top-dose activity change, negative = inhibition, actives largely listed as inhibitors. 390,000 tested, 0.56% active; also: potency is read from the fitted curve at half-maximal effect; nearly all actives have a fitted effect of over 70% in size
Target sequence (P83916 whole entry, looked up): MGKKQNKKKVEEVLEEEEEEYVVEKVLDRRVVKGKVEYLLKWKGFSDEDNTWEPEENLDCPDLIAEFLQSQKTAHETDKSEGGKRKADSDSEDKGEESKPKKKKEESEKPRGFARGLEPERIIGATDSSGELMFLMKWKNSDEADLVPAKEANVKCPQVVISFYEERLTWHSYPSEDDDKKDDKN
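HP1-beta protein (50 nM final) preincubated 30 min at room temperature with biotinylated H3(1-18)K9me3 peptide (50 nM) in PBS pH 7.4, 0.01% Tween-20, then compound added for 30 min. AlphaScreen streptavidin donor/nickel chelate acceptor beads (10 ug/mL final), 30 min dark, luminescence read.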
G9a block – blocks human histone lysine methyltransferase G9a; Q96KQ7; G9a H3K9 monomethylation, AlphaScreen, 2 h; Potency, µM (top dose mostly 102 µM), for the others: at the top dose activity, negative = inhibition, most hits filed as inhibitors; 350,000 tested, 8.8% active; AID 504332; also: potency is read from the fitted curve at half-maximal effect; % is scaled to controls: 0 for no effect and ±100 for the full control effect; nearly all actives have a fitted effect of over 75% in size
Target sequence (Q96KQ7 913-1193 limits assumed): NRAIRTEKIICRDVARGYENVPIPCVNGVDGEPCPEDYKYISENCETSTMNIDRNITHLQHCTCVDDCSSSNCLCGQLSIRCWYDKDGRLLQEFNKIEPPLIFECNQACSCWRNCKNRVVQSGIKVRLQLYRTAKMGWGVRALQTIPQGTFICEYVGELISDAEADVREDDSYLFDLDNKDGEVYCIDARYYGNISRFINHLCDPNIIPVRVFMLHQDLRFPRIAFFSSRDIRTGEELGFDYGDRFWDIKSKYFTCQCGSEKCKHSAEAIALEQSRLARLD
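Readings reflect AlphaScreen signal from monomethyl-H3K9 antibody detection. HMT at 20 nM; substrate b-H3K9 500 nM; cofactor SAM 20 uM; 2 h RT reaction; compounds tested as titrations in qHTS with 15 min preincubation.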
JMJD2A Tudor – JMJD2A Tudor domain (human) inhibition | Potency, µM (top dose mostly 114 µM), without a hit: top-dose activity change, negative = inhibition, hits mostly inhibitors | O75164 | 390,000 tested, 4.4% active | AlphaScreen JMJD2A-Tudor / H3K4me3 peptide binding; also: potency is read from the fitted curve at half-maximal effect; % is scaled to controls: 0 for no effect and ±100 for the full control effect; nearly all actives have a fitted effect of over 50% in size
Six1-Eya2 inh – blocks human Six1 binding to Eya2; AID 651725; AlphaScreen GST-Six1/His-Eya2 binding, biochemical; stronger effect = lower value; Q15475+O00167; activity change, % (no concentration beside the values); 360,000 tested, 0.56% active; in the data active = activity change below about -65%; inconclusive = mostly about -30% to -63%; also: % is scaled to controls: 0 for no effect and ±100 for the full control effect
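AlphaScreen luminescence read after one hour at 37 °C in darkness. Pin-transferred compounds met GST-Six1 and His-Eya2 protein (5X stock 250 nM/500 nM) plus glutathione donor and Ni-chelate acceptor beads (5X, 50 ug/mL).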
CtBP-E1A blk – inhibitors of CtBP/E1A interaction | AlphaScreen GST-E1A/His-CtBP binding, 1536-well; stronger effect = lower value | 340,000 tested, 0.49% active | activity change, % (no concentration beside the values); in the data active = activity change below about -65%; inconclusive = mostly about -30% to -63%; also: % is scaled to controls: 0 for no effect and ±100 for the full control effect
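Steps: dispense buffer (Tris pH 8.0, NaCl 300 mM, TCEP 1 mM, BSA, Tween 20); add 5X protein mix (GST-E1A, His-CtBP, 125 nM each); pin 23 nL compound; 2 h at 37 °C, dark; add 5X beads (50 ug/mL); 1 h; read.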
BAZ2B inh – inhibitors of human BAZ2B bromodomain. 360,000 tested, 4.4% active. AlphaScreen BAZ2B-H3K14Ac peptide displacement. Potency, µM (doses to about 114 µM), for the others: at the top dose activity change, negative = inhibition, usual class: inhibitors; also: potency is read from the fitted curve at half-maximal effect; % is scaled to controls: 0 for no effect and ±100 for the full control effect; nearly all actives have a fitted effect of over 60% in size
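AlphaScreen luminescence quantifies BAZ2B engagement of H3K14Ac peptide; the protein and biotinylated peptide are both at 50 nM final, buffer PBS pH 7.4 with 0.01% Tween-20, all steps at room temperature.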
* hit, by the source's call; ? = inconclusive; . = not tested or not shown; [ ] = remark or other dose. Rows were chosen to be rich in hits. Some 10% of all compounds tested hit in one or more screens of this group. Unless noted, calls follow the shape of the dose curve; as a rule, active = well fitted inhibition curve with a large enough effect; inconclusive = small, poorly fitted or top-dose-only effect; inactive = no such curve, though single readings can be large or run the other way.

SMILES | HP1b chromo inh | G9a block | JMJD2A Tudor | Six1-Eya2 inh | CtBP-E1A blk | BAZ2B inh
COc1cccc(C(=O)NCCS(=O)(=O)N2CCC(C)CC2)c1 | 16% | 35µM* | -6% | 5 | 4 | 6%
COc1cccc(-n2ccnc2SCC(=O)Nc2cc(OC)ccc2OC)c1 | 45µM* | ? | 89µM* | -29 | ? | 28µM*
CCOC(=O)c1cc(S(=O)(=O)Nc2cc(OC)ccc2OC)[nH]n1 | -4%[57 µM] | 11µM* | ? | . | . | -36%
COC(=O)CSc1nnc(CNc2ccc(Cl)cc2)n1Cc1ccccc1 | 7% | 56µM* | -21% | -1 | -24 | ?
Cc1ccc(-n2c([S-])c(C(=O)NC(C)c3ccccc3)[n+]3ccccc23)cc1 (stereo unspecified) | -4% | 40µM* | -35% | -5 | -1 | -18%
COc1ccc(CC(=O)NCc2n[nH]c(=S)n2-c2ccc(F)cc2)cc1 | 31% | -36%[12.7 µM] | 50µM* | 10 | . | -18%
Cc1ccc(S(=O)(=O)c2nc(Cc3ccccc3)oc2N2CCOCC2)cc1 | 2%[57 µM] | 2.2µM* | ? | -5 | 3 | -3%
CCCSCCCNC(=O)CN1C(=O)COc2ccc(S(=O)(=O)N3CCCC3)cc21 | 25% | 27% | -25% | 3 | 3 | -20%
Nc1ccc2nc(SCC(=O)N3CCOCC3)sc2c1 | 31% | 0% | -8% | 21 | 19 | -1%
Cc1nc(SCc2nc3ccc(F)cc3[nH]2)c2oc3ccccc3c2n1 | 25% | . | ? | . | . | .
C=C(C)CSc1nc2sc3c(c2c(=O)n1-c1ccccc1)CC(C(C)C)OC3 (stereo unspecified) | 21% | -5%[59 µM] | -12% | . | . | -2%
Cc1ccc(SCC(=O)OCC(=O)NC2CCCCCCC2)cc1 | 79% | 9%[0.501 µM] | 21% | 8 | 14 | 32%
CC(CNC(=O)c1ccc(Cn2c(SCc3ccccc3)nc3cccnc32)cc1)c1ccccc1 (stereo unspecified) | -13% | -39%[59 µM] | -20% | . | . | -11%
COCCN(C(=O)CSc1nnc(-c2ccncc2)n1C)c1c(N)n(CC(C)C)c(=O)[nH]c1=O | 41% | . | -9% | 1 | 7 | .
CCOC(=O)c1noc2ncn(Cc3ccc([N+](=O)[O-])cc3)c(=O)c12 | 10%[57 µM] | 11%[59 µM] | -6% | . | . | 1%
O=C(CNCc1ccc(Cl)cc1)Nc1cc(S(=O)(=O)N2CCCC2)ccc1Cl | ? | . | 3.5µM* | -8 | 7 | .
Cc1cccc(-n2cc[nH]c2=S)c1 | 11% | 2.8µM* | 5.6µM* | -2 | -1 | -1%
C[C@@](N)(C(=O)O)[C@@H]1C[C@@H]1C(=O)O | . | 18%[59 µM] | . | . | . | .
CC(C)=CCC/C(C)=C/COc1c2ccoc2cc2oc(=O)ccc12 | 163% | . | 133% | . | . | .
COc1ccc(C2C(C(=O)Nc3ccc(OC)c(OC)c3)c3ccccc3C(=O)N2C)cc1 (stereo unspecified) | 16% | -6% | -17% | -17 | 3 | -3%
CCN(CC)c1ccc(NC(=O)CN2CCN(c3ccc(F)cc3)CC2)cc1 | -17% | 8.9µM* | ? | ? | ? | ?
CCOC(=O)c1ccc(NC(=O)c2cn(-c3ccccc3)nc2-c2ccc(OC)c(OC)c2)cc1 | 54% | 18%[59 µM] | -28% | . | . | 15%
O=C(CSc1nc2cc(S(=O)(=O)N3CCOCC3)ccc2o1)NC1CCCc2ccccc21 (stereo unspecified) | -36% | ? | 50µM* | -1 | 2 | -5%
Cc1ccc(-c2c3c(=O)n(C)c(=O)n(C)c3c3cnc4ccccc4n23)cc1 | 21% | -27%[59 µM] | -3% | . | . | 7%
O=C1c2ccccc2C(=O)N1Cc1ccco1 | 19% | -1%[59 µM] | -13% | 3 | 5 | -7%
SMILES | HP1b chromo inh | G9a block | JMJD2A Tudor | Six1-Eya2 inh | CtBP-E1A blk | BAZ2B inh
COCc1cc(=O)n2[nH]c(N)nc2n1 | 26% | . | -31% | 2 | -10 | 50µM*
CC(=O)NC(Cc1ccccc1)C(=O)NC(Cc1ccccc1)C(=O)O (stereo unspecified) | 41% | ? | 0% | -4 | . | -14%
COc1ccc(-c2cccc(NS(=O)(=O)c3cc([N+](=O)[O-])ccc3Cl)c2)nn1 | -1% | ? | -31% | 6 | -6 | -5%
O=[N+]([O-])c1ccc(CNc2ccc(Cl)cc2)s1 | ? | 45µM* | ? | -3 | -6 | 35µM*
CSc1ncc(C(=O)Nc2cccc(Cl)c2C)c(-c2ccccc2)n1 | 20% | -6%[59 µM] | -29% | . | . | 3%
Cc1cccc(NC(=O)CN2C(=O)S/C(=C\c3ccc(O)c([N+](=O)[O-])c3)C2=O)c1 | -24% | 35µM* | 50µM* | -5 | 0 | ?
Cc1cc(C)c2c(c1)/C(=N/Nc1ccc(S(N)(=O)=O)cc1[N+](=O)[O-])CCC2 | 14%[57 µM] | 40µM* | -15% | -4 | . | -32%
Cc1ccccc1/C=N/n1c(C2CCCCC2)n[nH]c1=S | 29% | 13µM* | -23% | -7 | 0 | -1%
CCOC(=O)c1sc(NC(=O)CN2C(=O)C3CC=CCC3C2=O)nc1C (stereo unspecified) | 11% | 6%[12.7 µM] | -18% | 5 | 0 | -5%
COc1ccc(/C=N/N(Cc2ccccc2)c2ccccc2)cc1O | 40µM* | 28µM* | 10µM* | ? | -14 | 28µM*
COc1ccc(Br)cc1CN1CCC(N2CCCC2)CC1 | ? | 25µM* | ? | 3 | 11 | 32µM*
COc1cccc2[nH]c(C(=O)NN)c(N)c12 | -17% | 50µM* | ? | -20 | -10 | ?
COc1cccc(C(=O)NC2C(=O)N3C(C(=O)O)=C(COC(C)=O)CSC23)c1 (stereo unspecified) | 10% | -10%[12.7 µM] | -9% | -10 | . | ?
CC1C(=O)N2CCCc3cc(NC(=O)C(=O)NCCc4c[nH]c5ccccc45)cc1c32 (stereo unspecified) | -2% | 28µM* | ? | -11 | 7 | -31%
CC(NC(=O)c1nn(C)c2c1CSc1ccccc1-2)c1ccccc1 (stereo unspecified) | 31% | ? | 6% | . | . | -23%
C/C(=N\NC(=O)Cc1cccn1C)c1ccco1 | 33% | 3%[12.7 µM] | -14% | -1 | ? | -16%
CS(=O)(=O)c1ccc(C(=O)Nc2ccc(N3CCCC3)cc2)c(Cl)c1 | -10% | 10µM* | -17% | -4 | -2 | -12%
CSc1cccc(NC(=S)N(CCCN2CCCC2)Cc2cccs2)c1 | -10% | -4%[59 µM] | ? | -4 | 2 | ?
CCC1=C/C(=C/N(C)c2ccccc2)C(=O)S1 | ? | 25µM* | ? | -5 | -9 | -8%
Cc1cc2c(cc1C)N[C@]1(C[C@H]3CCCC(=O)N4CC[C@@H](C1)[C@@H]34)C(=NC(C)(C)CC(C)(C)C)N2 | ? | . | 22µM* | ? | 1 | .
COC(=O)c1ccccc1C(=O)N1CCCC(CCC(=O)NCc2ccc(F)c(F)c2)C1 (stereo unspecified) | 49% | 5.6µM* | -4% | 6 | 12 | -26%
COc1cccc(/C=N/Nc2ncnc3c2[nH]c2ccc(C)cc23)c1OC | 15% | 56µM* | -35% | -7 | . | ?
Cn1c(=O)n(C)c2cc(NS(=O)(=O)c3ccc(Br)cc3)c(NCc3ccccc3)cc21 | -1% | ? | ? | . | . | -28%
CC(C)c1ccc(NC(=O)c2cc(S(=O)(=O)N3CCCCC3)cn2C)cc1 | 22%[57 µM] | 4%[59 µM] | -19% | . | . | -2%
COc1cc(NC(=O)c2cccs2)c(OC)cc1NC(=O)Cc1ccccc1 | -3% | -13%[59 µM] | -12% | -81* | -6 | -35%
